This note sets out measurements from PubChem BioAssay (EPA / NIEHS).

For orientation: AC50 means the concentration at which the activity in the assay is half-maximal.

The nature of experiment [1]: ATG_M_06_CIS: Attagene CIS-FACTORIAL HepG2 Assay for M06 Transcription Factor (Internal Marker) (AID 2282950). The settings on record: HepG2 Attagene CIS-FACTORIAL M06 internal marker reporter; actives raise or lower the signal. The essentials: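 Fluorescence-labelled RT-PCR products from cis-promoter reporter units, cut with HpaI and resolved by capillary electrophoresis, give the signal. Cells are human HepG2, dosed for 24 h. Serves as background control, fitted relative to DMSO.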

Experiment [2] addresses Hypoxia-inducible factor 1-alpha (Homo sapiens) (UniProt Q16665). Kind of experiment: ATG_HIF1a_CIS: Attagene CIS-FACTORIAL HepG2 Assay for human Hypoxia Inducible Factor 1 (HIF1A) (AID 2282951). The settings on record: HepG2 Attagene cis-factorial HIF1a reporter transcription; actives raise or lower the signal. The method, boiled down:
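RT-PCR/capillary electrophoresis fluorescence readout of reporter transcripts from endogenous-TF-driven cis elements in transfected HepG2 cells, 24 h exposure; activity fitted in both directions against DMSO controls.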

Experiment [3] addresses Hepatocyte nuclear factor 6 (Homo sapiens) (UniProt Q9UBC0). The experiment is described as follows: ATG_HNF6_CIS: Attagene CIS-FACTORIAL HepG2 Assay for human Hepatocyte Nuclear Factor 6 (HNF6) (AID 2282952). Conditions: HepG2 Attagene cis-factorial HNF6 reporter transcription; actives raise or lower the signal. The essentials: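 HepG2 cells transiently transfected with cis-element-driven multiple reporter transcription units, dosed 24 h; reporter mRNA quantified by RT-PCR, FAM primer extension, HpaI digestion and capillary electrophoresis; bidirectional fit versus DMSO baseline.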

For experiment [4], the target named is Heat shock factor protein 1 (Homo sapiens) (UniProt Q00613). The experiment is described as follows: ATG_HSE_CIS: Attagene CIS-FACTORIAL HepG2 Assay for human Heat Shock Transcription Factor 1 (HSE) (AID 2282953). Conditions: HepG2 HSE cis-reporter, Attagene RNA transcription; actives raise or lower the signal. The method, boiled down: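 After a 24 h incubation with test chemical, transfected HepG2 cells were harvested for RNA; reporter transcripts were measured by RT-PCR and capillary electrophoresis. Values reflect gain or loss of signal relative to DMSO.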

Experiment [5] in a line: ATG_MRE_CIS: Attagene CIS-FACTORIAL HepG2 Assay for human Metal Responsive Element (MRE) (AID 2282954). Conditions: HepG2 MRE cis-reporter transcription, Attagene multiplex; actives raise or lower the signal. The method, boiled down: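 After a 24 h chemical exposure, transiently transfected HepG2 cells yield RNA whose reporter sequences are amplified, FAM-labelled and sized by capillary electrophoresis. Curves are fitted bidirectionally relative to DMSO.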

Experiment [6] in a line: ATG_PXRE_CIS: Attagene CIS-FACTORIAL HepG2 Assay for human Pregnane X Receptor Element (PXRE) (AID 2282957). Conditions: HepG2 Attagene CIS-FACTORIAL PXRE reporter, mRNA; actives raise or lower the signal. The essentials: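 HepG2 cells transiently transfected with cis-regulated multiple reporter transcription units; endogenous factor activity measured as reporter mRNA 24 h after dosing. RT-PCR, fluorescent primer extension, HpaI digestion, capillary electrophoresis; bidirectional fit versus DMSO baseline.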

A short description of experiment [7]: ATG_PPRE_CIS: Attagene CIS-FACTORIAL HepG2 Assay for human Peroxisome Proliferator-activated Response Element (PPRE) (AID 2282958). Conditions: HepG2 PPRE cis-element reporter, Attagene transcription factor profiling; actives raise or lower the signal. The method, boiled down: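 Read-out: fluorescent reporter mRNA fragments resolved by capillary electrophoresis after RT-PCR. HepG2 cells carried transiently transfected PPRE-driven cis reporter constructs and were dosed for 24 h; gain or loss of signal fitted relative to DMSO.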

The nature of experiment [8]: ATG_RORE_CIS: Attagene CIS-FACTORIAL HepG2 Assay for human RAR-related Orphan Receptor Element (RORE) (AID 2282959). Conditions: HepG2 Attagene cis-factorial RORE reporter, mRNA; actives raise or lower the signal. The essentials: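 Readout: fluorescent reporter mRNA by RT-PCR plus capillary electrophoresis, 24 h after dosing transfected HepG2 cells. Endogenous transcription factor activity on a cis promoter element is measured. Gain or loss of signal fitted against DMSO.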

The nature of experiment [9]: ATG_Sox_CIS: Attagene CIS-FACTORIAL HepG2 Assay for human SRY-box transcription factor (SOX) (AID 2282960). Conditions: HepG2 Attagene cis-factorial SOX reporter, mRNA; actives raise or lower the signal. The method, boiled down: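 Read-out: fluorescent RT-PCR products of SOX1-linked reporter transcripts resolved by capillary electrophoresis, fitted bidirectionally against DMSO. Transiently transfected HepG2 cells, 24 h after chemical exposure, endogenous transcription factor activity.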

The target in experiment [10] is Transcription factor Sp1 (Homo sapiens) (UniProt P08047). Kind of experiment: ATG_Sp1_CIS: Attagene CIS-FACTORIAL HepG2 Assay for human Specificity Protein 1 (Sp1) (AID 2282961). Conditions: HepG2 Sp1 cis-reporter transcription, actives raise or lower the signal. The essentials:
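Read-out: fluorescence of 6-FAM-labeled, HpaI-digested RT-PCR products separated by capillary electrophoresis. HepG2 cells carried transfected cis-element reporter units and were exposed to chemicals for 24 h; gain or loss of signal fitted relative to DMSO.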

Experiment [11] in a line: ATG_SREBP_CIS: Attagene CIS-FACTORIAL HepG2 Assay for human Sterol Regulatory Element Binding (SREBP) (AID 2282962). The settings on record: HepG2 Attagene cis-factorial SREBP reporter, mRNA; actives raise or lower the signal. The method, boiled down:
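Transfected HepG2 (cis-regulated reporter library, endogenous TFs) → compound 24 h → total RNA → oligo(dT) RT → reporter-specific PCR → FAM primer extension, HpaI cut → CE fluorescence. Fit bidirectional vs DMSO.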

Experiment [12] concerns the target Signal transducer and activator of transcription 3 (Homo sapiens) (UniProt P40763). Kind of experiment: ATG_STAT3_CIS: Attagene CIS-FACTORIAL HepG2 Assay for human Signal Transducer and Activator of Transcription 3 (STAT3) (AID 2282963). The settings on record: HepG2, Attagene cis-factorial STAT3 reporter transcription; actives raise or lower the signal. The method, boiled down: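 After a 24 h compound incubation, total RNA from MRTU-transfected HepG2 cells was converted to cDNA and reporter sequences PCR-amplified, labelled and profiled by capillary electrophoresis. Gain and loss of signal were referenced to DMSO.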

Experiment [13] in a line: ATG_TA_CIS: Attagene CIS-FACTORIAL HepG2 Assay for human TA Basal Promoter (AID 2282964). The settings on record: HepG2 Attagene CIS-factorial TA basal promoter reporter; actives raise or lower the signal. The essentials:
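Multiplexed mRNA reporter assay, HepG2, 24 h. Reporter cDNA amplified, 6-FAM primer-extended, HpaI-cut, CE-sized; DMSO = negative control and baseline.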

Experiment [14] can be described thus: ATG_TCF_b_cat_CIS: Attagene CIS-FACTORIAL HepG2 Assay for human T-Cell-Factor with beta-catenin (TCF/b-cat) (AID 2282965). The settings on record: HepG2 TCF/beta-catenin cis-reporter transcription, actives raise or lower the signal. The method, boiled down:
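Measured: reporter mRNA in HepG2 transiently transfected with cis-promoter reporter units, 24 h after chemical addition. Fitting was bidirectional, DMSO as negative control.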

Experiment [15] can be described thus: ATG_TAL_CIS: Attagene CIS-FACTORIAL HepG2 Assay for human TAL Basal Promoter (AID 2282966).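 Further: background control endpoint measuring basal TAL promoter reporter mRNA not a specific factor.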 The settings on record: HepG2 Attagene cis-factorial TAL promoter reporter; actives raise or lower the signal. The essentials: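 HepG2 cells were transiently transfected with promoter-driven multiplexed reporter units and dosed for 24 h. Reporter mRNA was measured by RT-PCR with capillary electrophoresis fluorescence; bidirectional fits used DMSO as baseline, serving as a background control.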

A short description of experiment [16]: ATG_TGFb_CIS: Attagene CIS-FACTORIAL HepG2 Assay for human Transforming Growth Factor (TGF) (AID 2282967). Conditions: HepG2 Attagene CIS TGFb reporter, mRNA transcription; actives raise or lower the signal. The method, boiled down: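 Transcript-level reporter readout: HepG2 transfectants, 24 h exposure, RNA to cDNA, reporter-specific PCR, fluorescent primer extension, capillary sizing against ROX standards. Gain- or loss-of-signal relative to DMSO.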

Experiment [17] is described as follows: ATG_VDRE_CIS: Attagene CIS-FACTORIAL HepG2 Assay for human Vitamin D Receptor Element (VDRE) (AID 2282968). The settings on record: HepG2 VDRE cis-reporter transcription, actives raise or lower the signal. The essentials:
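In transiently transfected HepG2 liver cells, gain or loss of reporter mRNA after 24 h exposure is scored relative to DMSO, using fluorescence detection by capillary electrophoresis of RT-PCR products.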

Experiment [18] in a line: ATG_PBREM_CIS: Attagene CIS-FACTORIAL HepG2 Assay for human Phenobarbital-responsive Enhancer Module (PBREM) (AID 2282955). Conditions: HepG2 PBREM cis-reporter, Attagene multiplexed transcription; actives raise or lower the signal. The method, boiled down:
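Reporter mRNA read by RT-PCR, 6-FAM primer extension, HpaI digestion and capillary electrophoresis. Transfected HepG2 cells, 24 h compound exposure. Gain or loss of signal fitted bidirectionally relative to DMSO baseline.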

Experiment [19] concerns the target Paired box protein Pax-6 (Homo sapiens) (UniProt P26367). Kind of experiment: ATG_Pax6_CIS: Attagene CIS-FACTORIAL HepG2 Assay for human Paired Box 6 (PAX6) (AID 2282956). Conditions: HepG2 CIS-FACTORIAL PAX6 reporter transcription, RNA readout; actives raise or lower the signal. The method, boiled down:
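Transient MRTU transfection of HepG2 → compound exposure 24 h → TriZol RNA, oligo(dT) RT → PCR, 6-FAM primer extension, HpaI cut → capillary electrophoresis; activity fitted both directions against DMSO.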

Some compounds were tested as several samples or in several runs, with calls that do not always agree. Activity calls are given as the source filed them. How the source made its calls: active means hit-call score of the fitted dose curve at least 0.9, where 1 is the maximum; inactive means score below 0.9.

Hypoxia-inducible factor 1-alpha (Homo sapiens), sequence (Q16665 whole entry, looked up): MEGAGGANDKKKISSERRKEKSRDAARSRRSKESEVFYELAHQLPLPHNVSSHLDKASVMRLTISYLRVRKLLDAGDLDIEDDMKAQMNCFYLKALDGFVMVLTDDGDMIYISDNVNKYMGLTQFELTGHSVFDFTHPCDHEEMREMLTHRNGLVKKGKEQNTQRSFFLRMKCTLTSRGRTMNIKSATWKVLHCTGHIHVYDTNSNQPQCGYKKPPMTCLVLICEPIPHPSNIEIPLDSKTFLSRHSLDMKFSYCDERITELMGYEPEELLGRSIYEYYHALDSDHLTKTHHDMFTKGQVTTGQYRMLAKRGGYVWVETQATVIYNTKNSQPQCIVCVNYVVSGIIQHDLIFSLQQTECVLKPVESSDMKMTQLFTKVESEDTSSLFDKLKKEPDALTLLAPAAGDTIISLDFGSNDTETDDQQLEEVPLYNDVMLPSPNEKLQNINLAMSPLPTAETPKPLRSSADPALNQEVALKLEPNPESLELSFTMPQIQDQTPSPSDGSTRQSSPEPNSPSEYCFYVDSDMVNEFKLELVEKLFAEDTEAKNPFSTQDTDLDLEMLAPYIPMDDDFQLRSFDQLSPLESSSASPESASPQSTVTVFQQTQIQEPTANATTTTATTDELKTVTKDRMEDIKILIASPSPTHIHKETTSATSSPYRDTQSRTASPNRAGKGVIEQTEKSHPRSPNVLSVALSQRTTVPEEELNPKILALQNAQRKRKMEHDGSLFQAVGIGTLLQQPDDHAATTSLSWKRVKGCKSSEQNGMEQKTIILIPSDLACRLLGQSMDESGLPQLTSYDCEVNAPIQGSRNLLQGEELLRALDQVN
Transcription factor Sp1 (Homo sapiens), sequence (P08047 whole entry, looked up): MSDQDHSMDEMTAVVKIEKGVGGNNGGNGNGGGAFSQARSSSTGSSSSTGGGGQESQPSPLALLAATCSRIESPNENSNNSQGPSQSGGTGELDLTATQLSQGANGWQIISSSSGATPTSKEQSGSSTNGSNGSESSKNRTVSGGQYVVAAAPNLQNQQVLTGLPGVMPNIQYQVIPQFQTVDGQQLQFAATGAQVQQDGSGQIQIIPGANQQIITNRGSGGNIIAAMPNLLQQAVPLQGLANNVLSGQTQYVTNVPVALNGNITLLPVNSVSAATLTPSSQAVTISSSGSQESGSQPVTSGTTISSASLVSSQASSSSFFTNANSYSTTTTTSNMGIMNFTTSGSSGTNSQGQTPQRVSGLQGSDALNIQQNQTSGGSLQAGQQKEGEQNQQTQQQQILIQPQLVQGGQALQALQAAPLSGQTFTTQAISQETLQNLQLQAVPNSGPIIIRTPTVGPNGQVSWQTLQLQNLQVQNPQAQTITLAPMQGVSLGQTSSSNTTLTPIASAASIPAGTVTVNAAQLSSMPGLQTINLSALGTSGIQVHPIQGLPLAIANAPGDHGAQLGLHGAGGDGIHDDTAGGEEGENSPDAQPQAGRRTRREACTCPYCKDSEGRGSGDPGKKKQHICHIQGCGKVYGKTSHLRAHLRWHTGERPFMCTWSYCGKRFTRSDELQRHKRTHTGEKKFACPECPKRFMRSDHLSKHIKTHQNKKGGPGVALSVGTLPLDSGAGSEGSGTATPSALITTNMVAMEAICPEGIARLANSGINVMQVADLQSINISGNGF
Signal transducer and activator of transcription 3 (Homo sapiens), sequence (P40763 whole entry, looked up): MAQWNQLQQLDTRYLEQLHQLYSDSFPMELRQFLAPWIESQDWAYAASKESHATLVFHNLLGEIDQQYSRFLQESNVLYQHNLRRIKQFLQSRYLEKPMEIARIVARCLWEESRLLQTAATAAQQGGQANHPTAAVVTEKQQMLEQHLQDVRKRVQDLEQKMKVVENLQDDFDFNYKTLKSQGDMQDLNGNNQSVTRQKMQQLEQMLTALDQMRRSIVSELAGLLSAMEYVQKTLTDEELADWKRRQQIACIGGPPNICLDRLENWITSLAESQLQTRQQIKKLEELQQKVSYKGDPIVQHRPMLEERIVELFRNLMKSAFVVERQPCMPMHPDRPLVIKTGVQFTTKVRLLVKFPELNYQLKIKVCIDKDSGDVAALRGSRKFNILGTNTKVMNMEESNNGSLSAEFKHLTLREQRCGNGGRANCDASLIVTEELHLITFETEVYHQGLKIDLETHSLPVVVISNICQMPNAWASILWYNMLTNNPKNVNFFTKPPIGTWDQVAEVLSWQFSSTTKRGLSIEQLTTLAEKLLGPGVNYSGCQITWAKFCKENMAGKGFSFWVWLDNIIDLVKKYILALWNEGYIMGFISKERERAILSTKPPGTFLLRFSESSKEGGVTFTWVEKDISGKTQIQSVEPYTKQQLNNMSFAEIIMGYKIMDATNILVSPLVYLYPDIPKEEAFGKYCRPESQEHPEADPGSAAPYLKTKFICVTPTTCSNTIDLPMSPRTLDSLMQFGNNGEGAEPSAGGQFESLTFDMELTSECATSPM
Heat shock factor protein 1 (Homo sapiens), sequence (Q00613 whole entry, looked up): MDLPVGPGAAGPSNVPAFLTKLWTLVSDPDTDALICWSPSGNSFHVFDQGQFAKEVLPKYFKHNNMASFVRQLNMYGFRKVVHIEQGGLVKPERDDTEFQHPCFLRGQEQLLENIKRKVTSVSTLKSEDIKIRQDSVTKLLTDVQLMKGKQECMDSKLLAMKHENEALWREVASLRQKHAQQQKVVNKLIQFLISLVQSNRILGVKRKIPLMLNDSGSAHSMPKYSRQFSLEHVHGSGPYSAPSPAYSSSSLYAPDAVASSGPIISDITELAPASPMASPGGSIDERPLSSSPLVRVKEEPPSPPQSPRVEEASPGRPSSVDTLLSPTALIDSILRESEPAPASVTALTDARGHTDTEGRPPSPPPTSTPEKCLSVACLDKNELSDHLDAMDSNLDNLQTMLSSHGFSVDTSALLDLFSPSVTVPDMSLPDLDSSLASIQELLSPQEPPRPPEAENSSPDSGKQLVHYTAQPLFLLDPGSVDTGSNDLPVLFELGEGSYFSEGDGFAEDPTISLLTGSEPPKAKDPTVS
Paired box protein Pax-6 (Homo sapiens), sequence (P26367 whole entry, looked up): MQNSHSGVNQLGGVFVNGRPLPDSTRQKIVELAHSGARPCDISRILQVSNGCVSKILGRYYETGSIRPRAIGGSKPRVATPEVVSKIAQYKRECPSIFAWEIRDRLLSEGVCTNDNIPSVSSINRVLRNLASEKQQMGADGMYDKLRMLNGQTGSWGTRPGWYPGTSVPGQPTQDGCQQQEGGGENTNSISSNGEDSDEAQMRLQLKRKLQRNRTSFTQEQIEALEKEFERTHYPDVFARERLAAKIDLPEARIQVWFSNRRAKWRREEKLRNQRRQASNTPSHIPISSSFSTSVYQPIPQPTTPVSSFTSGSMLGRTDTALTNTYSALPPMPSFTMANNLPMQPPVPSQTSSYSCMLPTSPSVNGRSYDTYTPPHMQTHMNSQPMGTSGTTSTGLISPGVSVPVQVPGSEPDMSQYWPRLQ
Hepatocyte nuclear factor 6 (Homo sapiens), sequence (Q9UBC0 whole entry, looked up): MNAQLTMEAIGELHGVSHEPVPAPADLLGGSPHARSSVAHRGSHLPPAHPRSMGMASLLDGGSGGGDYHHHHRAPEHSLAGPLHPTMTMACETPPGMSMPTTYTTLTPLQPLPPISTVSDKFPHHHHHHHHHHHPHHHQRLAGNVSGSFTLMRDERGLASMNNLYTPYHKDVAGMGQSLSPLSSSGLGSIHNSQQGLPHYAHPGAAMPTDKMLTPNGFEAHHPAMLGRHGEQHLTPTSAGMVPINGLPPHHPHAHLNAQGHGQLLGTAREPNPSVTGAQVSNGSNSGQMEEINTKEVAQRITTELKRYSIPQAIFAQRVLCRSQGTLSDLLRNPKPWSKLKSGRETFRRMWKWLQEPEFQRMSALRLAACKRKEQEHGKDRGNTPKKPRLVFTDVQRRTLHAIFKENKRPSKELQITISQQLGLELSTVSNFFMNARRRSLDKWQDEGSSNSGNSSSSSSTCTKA

Consider `O=C(Nc1ccc(Br)cc1)c1cc(Br)cc(Br)c1O`, for which the result in [1], in experiment [2], in experiment [3], in experiment [8], in [9] and in experiment [10] was inactive. Moreover, the call in [11], in [12], in experiment [13], in experiment [14] and in [15] was inactive. Besides, the AC50 in experiment [4] is 132 µM (active); in [5], 13.3 µM (active); in [6], 3.75 µM (active); in experiment [7], 5.26 µM (active); in experiment [16], 4.16 µM (active); in experiment [17] it was 6.47 µM (active).
In the case of `O=C/C(Cl)=C(/Cl)C(=O)O`, the call in experiment [1], in experiment [2], in experiment [18], in experiment [7], in experiment [8] and in [10] was inactive. For the same molecule, the molecule was called inactive in experiment [12], in experiment [13] and in experiment [15]. For the same molecule, the AC50 in experiment [3] was 136 µM (active); in [4], 151 µM (active); in experiment [5], 136 µM (active); in experiment [19] it was 132 µM (active); in experiment [6] it was 167 µM (active); in experiment [9] it was 83.9 µM (active). In addition, the AC50 in [11] is 159 µM (active); in [14], 31.9 µM (active); in experiment [16] it was 43.7 µM (active); in experiment [17], 74.3 µM (active).
Regarding `Cl[C@H]1OCCO[C@@H]1Cl`, the molecule was classed as inactive in experiment [1], in experiment [3], in experiment [4], in experiment [5], in experiment [18] and in experiment [19]. For the same molecule, the molecule was classed as inactive in [6], in experiment [7], in experiment [8], in experiment [9], in experiment [10] and in [12]. The molecule was called inactive in experiment [13], in experiment [14], in [15] and in [16]. Further, in experiment [2], the concentration at half-maximal activity (AC50) was 49.6 µM (active).
Regarding `CC[N+](CC)(CC)CC`, the call in experiment [1], in experiment [2], in experiment [3], in [4], in [5] and in [18] was inactive. Moreover, the molecule was called inactive in experiment [6], in experiment [7], in experiment [8], in [9], in experiment [10] and in experiment [11]. For the same molecule, the molecule was classed as inactive in experiment [12], in experiment [13], in experiment [14], in [15], in [16] and in [17]. Also, the AC50 in [16] is 1.07 µM (active).
As to `CC(C)(c1ccccc1)c1cc(-n2nc3ccccc3n2)c(O)c(C(C)(C)c2ccccc2)c1`, the result in [1], in [2], in experiment [3], in experiment [4], in experiment [5] and in [18] was inactive. For the same molecule, the call in [7], in [8], in experiment [9], in experiment [10], in [11] and in [12] was inactive. For the same molecule, the molecule was called inactive in [13], in experiment [14], in experiment [15], in experiment [16] and in [17]. Also, the AC50 in experiment [6] was 15.3 µM (active).
Regarding `Clc1cnc(Oc2ccc(Oc3ncc(Cl)cc3Cl)cc2)c(Cl)c1`, the outcome in experiment [1], in [3], in [4], in [5], in [18] and in [19] was inactive. For the same molecule, the outcome in [7], in [8], in experiment [10], in experiment [11], in experiment [12] and in experiment [13] was inactive. The result in experiment [15] and in experiment [16] was inactive. Besides, the results for the concentration at half-maximal activity (AC50) in [6] and in [17] were 9.96 µM (active) and 20 µM (active), respectively.
